# Results filed as inconclusive are left out. The source made the active and inactive calls. How the source made its calls, unless noted: active means hit-call score of the fitted dose curve at least 0.9, where 1 is the maximum; inconclusive means response in the unintended direction; inactive means score below 0.9.
# Tests used:
# [1] = target: Thyroid hormone receptor alpha (Rattus norvegicus) + Thyroid hormone receptor beta (Rattus norvegicus) (UniProt P18113+P63059); experiment: TOX21_TR_LUC_GH3_Agonist_Followup: Tox21 GH3 Thyroid Hormone Receptor Agonism Luciferase Follow-Up Assay (AID 2283939)
# Method in brief: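 Agonist-mode confirmatory run: 15 concentrations (5 nM to 92 uM final) on GH3 rat pituitary cells, 24 h at 37C/5% CO2, T3 as positive control. Luminescence read with ONE-Glo after 30 min.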
# PGR (gene 5241) [2] = target: PGR (gene 5241) (UniProt P06401); experiment: TOX21_PR_BLA_Followup_Antagonist_ratio: Tox21 HEK293 Progesterone Receptor (PR) Antagonism Beta-lactamase Follow-Up Assay, Ratio (AID 2283934);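 further: PR-UAS-bla HEK293T cells stimulated with 1 nM R5020 agonist for 16 hr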
# Method in brief: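 Cells are plated, rested 6 hr, then dosed with test compound in DMSO and challenged with 1 nM promegestone. After 16 hr incubation, substrate loading for 2 h at room temperature precedes fluorescence reading; viability is measured in the same wells.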
# [3] = TOX21_PR_BLA_Followup_Agonist_viability: Viability Assessment in the Tox21 HEK293 Progesterone Receptor (PR) Agonism Beta-lactamase Follow-Up Assay (AID 2283935);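 further: signal loss means lower viability so actives are cytotoxic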
# Method in brief: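 Cells were plated in medium with 2% charcoal-stripped FBS and rested 6 hr. Compounds in DMSO were then added for 16 hr at 37C, followed by the FRET substrate step and CellTiter-Glo luminescence after 30 min.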
# PGR (gene 5241) [4] = target: PGR (gene 5241) (UniProt P06401); experiment: TOX21_PR_LUC_Followup_Antagonist: Tox21 HEK293 Progesterone Receptor (PR) Antagonism Luciferase Follow-Up Assay (AID 2283938);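 further: curve fitted upward as signal gain over DMSO baseline despite antagonist label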
# Method in brief: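 Luminescence from ONE-Glo reagent, measured after 30 min at room temperature, served as readout. Cells (HEK293 carrying PR-A-luc) had been treated 16 h at 37C with DMSO-dissolved compounds. Activity was fitted against DMSO controls.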
# [5] = TOX21_PR_LUC_Followup_Antagonist_viability: Viability Assessment in the Tox21 HEK293 Progesterone Receptor (PR) Antagonism Luciferase Follow-Up Assay (AID 2283940)
# Method in brief: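 HEK293-PR-A-luc, 3,000 cells/well; 5 h at 37C/0% CO2; compound pin transfer; 16 h incubation; CellTiter-Glo ATP luminescence, signal loss = cytotoxicity.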
# [6] = TOX21_PR_LUC_Followup_Agonist_viability: Viability Assessment in the Tox21 HEK293 Progesterone Receptor (PR) Agonism Luciferase Follow-Up Assay (AID 2283941);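 further: loss of signal means cytotoxicity so actives lower viability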
# Method in brief: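 Multiplexed viability endpoint of the PR agonist luciferase follow-up: HEK293-PR-A-luc cells treated 16 h at 37C, with viability scored as decrease in CellTiter-Glo ATP signal.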
# PGR (gene 5241) [7] = target: PGR (gene 5241) (UniProt P06401); experiment: TOX21_PR_BLA_Followup_Agonist_ratio: Tox21 HEK293 Progesterone Receptor (PR) Agonism Beta-lactamase Follow-Up Assay, Ratio (AID 2283933)
# Method in brief: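 Cells were seeded and held 6 hr before compound addition, exposed for 16 hr at 37C, then given FRET substrate for 2 hr at room temperature. Agonism was scored from the blue/green substrate cleavage ratio against DMSO controls.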
# PGR (gene 5241) [8] = target: PGR (gene 5241) (UniProt P06401); experiment: TOX21_PR_LUC_Followup_Agonist: Tox21 HEK293 Progesterone Receptor (PR) Agonism Luciferase Follow-Up Assay (AID 2283937; active means hit-call score of the fitted dose curve at least 0.9, where 1 is the maximum; inactive means score below 0.9)
# Method in brief: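 Seed HEK293-PR-A-luc cells, wait 5 h, add compounds in DMSO, incubate 16 h at 37C, add ONE-Glo, read luminescence after 30 min. Activity is increase over DMSO controls; run with a viability counter-screen.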
# [9] = TOX21_PR_BLA_Followup_Antagonist_viability: Viability Assessment in the Tox21 HEK293 Progesterone Receptor (PR) Antagonism Beta-lactamase Follow-Up Assay (AID 2283936);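 further: cells exposed to compound with R5020 agonist for 16 h; hits lower the luminescence signal meaning cytotoxicity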
# Method in brief: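 PR-UAS-bla HEK293T cells in medium with 2% charcoal-stripped FBS were treated with compounds plus R5020 for 16 hr at 37C. After the beta-lactamase read, CellTiter-Glo was added to the same wells and luminescence read after 30 min at room temperature.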
# Sequence of PGR (gene 5241) (P06401 whole entry, looked up): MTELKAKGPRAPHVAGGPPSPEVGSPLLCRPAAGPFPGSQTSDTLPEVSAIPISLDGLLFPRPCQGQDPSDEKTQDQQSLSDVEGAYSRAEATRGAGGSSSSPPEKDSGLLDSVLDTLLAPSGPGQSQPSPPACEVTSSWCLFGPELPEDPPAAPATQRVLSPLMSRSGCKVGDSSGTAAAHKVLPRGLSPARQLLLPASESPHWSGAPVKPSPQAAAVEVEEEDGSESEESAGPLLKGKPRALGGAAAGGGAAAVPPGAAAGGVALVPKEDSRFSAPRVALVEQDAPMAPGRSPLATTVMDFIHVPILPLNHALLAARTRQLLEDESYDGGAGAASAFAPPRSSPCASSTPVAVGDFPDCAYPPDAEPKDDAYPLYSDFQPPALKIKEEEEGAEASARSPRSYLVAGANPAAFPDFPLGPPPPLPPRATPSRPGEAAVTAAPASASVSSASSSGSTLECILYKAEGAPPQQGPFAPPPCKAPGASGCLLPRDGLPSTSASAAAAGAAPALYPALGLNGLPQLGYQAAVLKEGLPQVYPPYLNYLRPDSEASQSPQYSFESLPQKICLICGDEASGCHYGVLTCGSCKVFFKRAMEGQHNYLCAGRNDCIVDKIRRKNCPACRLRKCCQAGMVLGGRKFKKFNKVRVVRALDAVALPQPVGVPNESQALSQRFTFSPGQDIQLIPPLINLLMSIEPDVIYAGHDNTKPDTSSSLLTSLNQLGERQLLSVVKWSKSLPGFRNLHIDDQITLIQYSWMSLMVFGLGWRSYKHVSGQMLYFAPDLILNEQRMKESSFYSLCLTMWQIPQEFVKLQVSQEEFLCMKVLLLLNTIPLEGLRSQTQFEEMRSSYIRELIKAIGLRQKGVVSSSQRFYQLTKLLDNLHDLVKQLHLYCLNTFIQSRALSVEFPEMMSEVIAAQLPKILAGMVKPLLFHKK
# Sequence of Thyroid hormone receptor alpha (Rattus norvegicus) + Thyroid hormone receptor beta (Rattus norvegicus) (P63059 whole entry, looked up): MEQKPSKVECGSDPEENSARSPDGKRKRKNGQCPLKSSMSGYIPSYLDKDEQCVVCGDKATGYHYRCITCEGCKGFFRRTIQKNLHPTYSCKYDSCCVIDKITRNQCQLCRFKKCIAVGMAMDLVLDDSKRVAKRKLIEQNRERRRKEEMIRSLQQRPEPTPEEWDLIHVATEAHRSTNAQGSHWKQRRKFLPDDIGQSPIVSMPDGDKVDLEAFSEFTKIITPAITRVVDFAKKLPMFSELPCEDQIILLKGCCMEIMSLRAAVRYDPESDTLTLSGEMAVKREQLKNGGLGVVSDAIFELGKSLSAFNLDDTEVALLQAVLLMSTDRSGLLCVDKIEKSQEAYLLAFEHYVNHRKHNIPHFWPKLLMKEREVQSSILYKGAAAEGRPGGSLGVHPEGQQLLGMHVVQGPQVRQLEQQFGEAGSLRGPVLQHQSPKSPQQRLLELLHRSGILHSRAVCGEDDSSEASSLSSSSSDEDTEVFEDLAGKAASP
# Sequence of Thyroid hormone receptor alpha (Rattus norvegicus) + Thyroid hormone receptor beta (Rattus norvegicus) (P18113 whole entry, looked up): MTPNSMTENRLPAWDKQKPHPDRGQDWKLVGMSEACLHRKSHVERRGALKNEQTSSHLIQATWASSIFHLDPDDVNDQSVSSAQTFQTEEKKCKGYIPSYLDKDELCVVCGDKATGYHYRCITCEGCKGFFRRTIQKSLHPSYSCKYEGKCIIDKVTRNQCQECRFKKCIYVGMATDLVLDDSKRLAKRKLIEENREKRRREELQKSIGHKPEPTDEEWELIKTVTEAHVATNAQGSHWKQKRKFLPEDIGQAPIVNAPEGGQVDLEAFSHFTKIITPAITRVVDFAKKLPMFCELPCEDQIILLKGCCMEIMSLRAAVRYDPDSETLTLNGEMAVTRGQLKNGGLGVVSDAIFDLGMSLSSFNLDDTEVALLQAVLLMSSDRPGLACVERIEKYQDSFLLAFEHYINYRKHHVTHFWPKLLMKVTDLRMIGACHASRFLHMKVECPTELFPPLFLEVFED
compound,measurement,setting,value
Cc1cc(O)ccc1Cl,outcome,[1],inactive
Clc1ccc(C(c2ccccc2Cl)C(Cl)(Cl)Cl)cc1 (configuration not stated),AC50,PGR (gene 5241) [2],12.7 µM (active)
same,AC50,[3],46.1 µM (active)
same,AC50,PGR (gene 5241) [4],15.6 µM (active)
same,outcome,[5],inactive
same,AC50,[6],76 µM (active)
CC(C)(O)C(=O)Nc1ccc([N+](=O)[O-])c(C(F)(F)F)c1,outcome,PGR (gene 5241) [7],inactive
same,outcome,PGR (gene 5241) [8],inactive
same,outcome,[5],inactive
same,outcome,[6],inactive
N#Cc1ccc(N(CC(N)=O)CC(F)(F)F)cc1C(F)(F)F,outcome,PGR (gene 5241) [7],inactive
same,AC50,PGR (gene 5241) [2],46.1 µM (active)
same,outcome,[9],inactive
same,outcome,PGR (gene 5241) [8],inactive
same,AC50,PGR (gene 5241) [4],46.1 µM (active)
same,outcome,[5],inactive
same,outcome,[6],inactive

# Reference: PubChem BioAssay (EPA / NIEHS)
